Compound activity as filed in PubChem.
HT1080-NT tox: kills 2HG-producing HT-1080-NT fibrosarcoma cells | Potency, µM (highest dose often 46.1 µM), hits mostly cytotoxic | actives 1.6% (n = 360,000) | HT-1080-NT fibrosarcoma viability, CellTiter-Glo ATP luminescence, 48 h | AID 686970;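 note: NT is the 2HG producing partner of a matched IDH1 knockdown line; nearly all actives have a fitted effect of over 55% in size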
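Fibrosarcoma NT cells, 750 per well in 5% FBS RPMI, were exposed to compound for 48 hours. Viability: CellTiter-Glo luminescence.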
DT40 TDP1 no CPT: qHTS for Inhibitors of human tyrosyl-DNA phosphodiesterase 1 (TDP1): qHTS in cells in absence of CPT; actives 15% (n = 420,000); DT40 Tdp1-/- hTDP1 cells, no CPT, ATP luminescence, 48 h; Potency, µM (doses to about 46.2 µM), most hits filed as inhibitors; note: nearly all actives have a fitted effect of over 55% in size
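A cellular qHTS used chicken DT40 cells lacking endogenous Tdp1 but carrying stably transfected human TDP1. Compounds were applied without camptothecin, and cell growth kinetics were judged by ATP-dependent luminescence after ≥48 hr.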
HT1080 IDH1KD tx: toxicity to HT-1080 IDH1 knockdown cells (counter line); HT-1080 IDH1 knockdown viability, ATP luminescence, 48 h; Potency, µM (titrated, usually from 46.1 µM), hits mostly cytotoxic; actives 2% (n = 360,000)
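Knockdown cells (IDH1KD HT-1080) received compounds 2 h after plating at 750 cells/well and were kept 48 h at 37 °C in 5% FBS RPMI. A CellTiter-Glo luminescence read gave % activity for curve fitting.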
IL1B secr inh: blocks inflammasome-driven IL-1 beta release. THP-1 LPS/ATP IL-1B secretion, AlphaLISA, 16 h; active compounds read low. activity change, % at 57.5 µM. actives 4.7% (n = 360,000); in the data active = activity change below about -50%; inconclusive = mostly about -30% to -49%
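Secreted IL-1B measured by AlphaLISA bead assay after 16 h compound exposure of THP-1 cells; compounds (final up to 57.5 uM) added 1 h before LPS (250 ng/mL) and ATP (1.25 mM) stimulation; lower signal means less secretion.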
TDP1 cell CPT: growth inhibition of DT40 Tdp1-/-;hTDP1 cells with camptothecin (screen for TDP1 inhibitors) | chicken DT40 Tdp1-/-;hTDP1 cells + 20 nM CPT, ATP luminescence, 48 h | Potency, µM (top dose mostly 46.2 µM), usual class: inhibitors | actives 12% (n = 420,000); note: nearly all actives have a fitted effect of over 55% in size
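Cell growth measured by CellTiter-Glo luminescence after a minimum 48 h, 37 C compound exposure with 20 nM CPT in Tdp1-knockout DT40 cells stably expressing hTDP1, seeded 400/well; qHTS titration format.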
Hits are given with their value; – = inactive; ? = inconclusive; · = not tested or not shown. Most compounds without a hit are left out; they make up all but 19% or so of the library. Unless noted, calls come from the whole dose curve; as a rule, active = well fitted curve in the direction sought with a large enough effect; inconclusive = small, poorly fitted or top-dose-only effect, or another doubt; inactive = no such curve, though single readings can be large; an effect the other way counts as inactive or inconclusive.

SMILES	HT1080-NT tox	DT40 TDP1 no CPT	HT1080 IDH1KD tx	IL1B secr inh	TDP1 cell CPT
Cc1sc2ncnc(SCc3ccco3)c2c1C	–	?	–	–	?
c1ccc2c(N=NN3CCCCC3)ccnc2c1	·	?	·	·	–
CCN1CCSc2ccc(C(=O)NC(C)c3ccccc3)cc21 (stereo not given)	·	23µM	·	·	18µM
CCOc1ccc2[nH]c3c(N4CCc5ccccc5C4)ncnc3c2c1	18µM	16µM	10µM	·	15µM
Cn1cc(S(=O)(=O)c2ccccc2)c(=O)c2cc(F)c(N3CCOCC3)cc21	–	?	–	–	?
O=C1OC[C@H]2CCCN2C(=O)[C@@H](CC(=O)N(CCO)Cc2ccccc2)C/C=C\CC[C@H]1Cc1ccc(F)cc1	–	21µM	–	?	16µM
Cc1ccnc(NCc2cc(Cl)cc(Cl)c2O)c1	–	–	–	–	–
Cc1c(O)ccc(C(=O)CN2CCN(c3ccc(F)cc3)CC2)c1O	–	16µM	–	–	?
COc1cc(OC)cc(C(=O)NNC(=O)CN2C(=O)NC(C)(c3ccccc3)C2=O)c1 (stereo not given)	–	–	–	–	–
CC(=O)/C(=N\Nc1ccccc1)Oc1ccc([N+](=O)[O-])cc1	–	–	–	–	–
Cn1c(SCC(=O)NN2C(=O)NC(C)(c3ccccc3)C2=O)nnc1-c1ccncc1 (stereo not given)	–	29.1µM	–	–	–
Cc1cc(C)cc(N2C(=O)CC(Sc3ccccc3C(=O)O)C2=O)c1 (stereo not given)	–	18µM	–	–	4.1µM
Cc1ccc(NC(=O)/C(=C\c2cccnc2)NC(=O)c2ccccc2)cc1	–	–	–	–	–
Cc1cc(C(=O)N/N=C/c2cccc([N+](=O)[O-])c2)c(C)n1-c1ccccc1	–	23µM	–	–	?
NS(=O)(=O)c1cc(Cl)c(NC(=O)COC(=O)c2ccccn2)c(Cl)c1	–	–	–	–	–
O=C(COc1ccc(Br)cc1)N(CCO)CCO	–	–	–	–	–
COc1ccc(NC(=O)c2ccc(-c3ccc([N+](=O)[O-])cc3)o2)cc1	–	?	–	–	?
O=C(COC(=O)c1cccc([N+](=O)[O-])c1)c1ccc(OCc2ccccc2)cc1	–	13µM	–	–	?
Cc1ccc(C2=NN(C(=O)c3ccco3)C(O)(C(F)(F)F)C2)cc1 (stereo not given)	–	?	–	-66	?
CC(C)(C)c1ccc(C(=O)Nc2ccc(CN3CCS(=O)(=O)CC3)cc2)cc1	–	20.6µM	?	-60.4	16.4µM
CCCn1c(CN2CCN(c3cccc(Cl)c3)CC2)nc2c1c(=O)n(C)c(=O)n2C	–	6.51µM	–	–	5.8µM
CC1CCCCC1NC(=O)NC(=O)CCl (stereo not given)	–	5.2µM	?	-96	2.9µM
COc1ccccc1N1CCN(C(=O)CCc2ccc(S(=O)(=O)NC(C)C)cc2)CC1	–	18µM	–	–	?
COc1ccc(C)cc1NC(=O)C1CCC(CNS(=O)(=O)c2ccc3c(c2)CCCC(=O)N3)CC1 (stereo not given)	·	4.6µM	·	·	9.2µM
Cc1cccc(-n2c(-c3ccco3)nc3c(cnn3-c3ccccc3C)c2=O)c1	·	?	·	·	21µM
SMILES	HT1080-NT tox	DT40 TDP1 no CPT	HT1080 IDH1KD tx	IL1B secr inh	TDP1 cell CPT
C/C(=N\NC(=O)C(=O)Nc1cccc(C(F)(F)F)c1)c1ccc(Cl)s1	–	?	–	–	?
CC1(C(=O)NS(=O)(=O)Cc2ccccc2C(F)(F)F)CCN1C(=O)C/C=C/c1ccccc1 (stereo not given)	–	23.1µM	–	–	?
O=C(CSc1n[nH]c(-c2cccnc2)n1)OC1CCCCC1	–	?	–	–	?
COc1ccc(O)c(C(=O)c2cnc3nc4ccccc4n3c2)c1	–	20.6µM	–	–	14.6µM
CCc1noc(C)c1C(=O)N1CCN(c2ccc([N+](=O)[O-])cc2)CC1	–	?	–	–	?
CCCCC(CC)C(=O)N1CCN(C(=O)c2ccco2)CC1 (stereo not given)	–	–	–	–	–
